The source made the active and inactive calls. How the calls were made is not given here.
The compounds below were run on Aerobactin synthetase IucA (Klebsiella pneumoniae hvKP1) (assay: IucA enzyme inhibition, primary screen, biochemical, Spectrum library (AID 1346200;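 further: 100% = wells without compound and 0% = wells lacking enzyme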)). Conditions: malachite green pyrophosphate, A620, at 8 µM, stronger effect = lower value.

| SMILES | activity remaining |
| --- | --- |
| CC(=O)OCC(=O)[C@@]1(O)CCC2C3CCC4=CC(=O)C=CC4(C)C3[C@@H](O)C[C@@]21C (some centres not stated) | 81.1% (inactive) |
| CC1CCC2(OC1)OC1CC3C4CC[C@H]5C[C@@H](O)CC[C@]5(C)C4CC(=O)[C@]3(C)C1C2C (some centres not stated) | 94.1% (inactive) |
| CC(=O)O[C@@H]1CC2C(C)(C)[C@H](O)CC[C@]2(C)C2CC[C@@]3(C)[C@H](c4ccoc4)OC(=O)C4OC43[C@@]21C (some centres not stated) | 122% (inactive) |
| Cc1c(N(C)CS(=O)(=O)O)c(=O)n(-c2ccccc2)n1C | 97.1% (inactive) |
| COc1ccc(C2C(=O)c3ccccc3C2=O)cc1 | 119% (inactive) |
| CC(N)CCCC(C)(C)O (configuration not stated) | 123% (inactive) |
| CC12CCC3c4ccc(OCc5ccccc5)cc4CCC3C1C[C@@H](O)[C@@H]2O (some centres not stated) | 119% (inactive) |
| CC(=O)NS(=O)(=O)c1ccc(N)cc1 | 126% (inactive) |
| Cc1c(NC(=O)c2cccnc2)c(=O)n(-c2ccccc2)n1C | 85.4% (inactive) |
| CC1(C)O[C@H]2CC(=O)OC[C@]23[C@H]2CC[C@@]4(C)[C@H](c5ccoc5)OC(=O)[C@H]5O[C@]54[C@]2(C)C(=O)C[C@@H]13 | 112% (inactive) |
| CCC(C)(C)C(=O)O[C@H]1C[C@@H](C)C=C2C=C[C@H](C)[C@H](CC[C@@H]3C[C@@H](O)CC(=O)O3)[C@H]21 | 106% (inactive) |
| CCc1ccc(CCOc2ccc(CC3SC(=O)NC3=O)cc2)nc1 (configuration not stated) | 120% (inactive) |
| COc1cc2ccc(=O)oc2cc1O | 110% (inactive) |
| C=C1C(=O)[C@]23[C@H](O)[C@H]1CC[C@H]2[C@@]12COC3(O)[C@H](O)[C@@H]1C(C)(C)CC[C@@H]2O | 98.4% (inactive) |
| CC(C)c1cccc(O)c(=O)c1 | 123% (inactive) |
| CC(=O)O[C@@H]1CC2C(C)(C)C(=O)C3OC3[C@]2(C)C2CC[C@@]3(C)[C@H](c4ccoc4)OC(=O)C4OC43[C@@]21C (some centres not stated) | 101% (inactive) |
| C=C1[C@H]2CC[C@@]3(C)[C@H](c4ccoc4)OC(=O)C[C@]13O[C@H]1C[C@H](O)C(C)(C)[C@H](CC(=O)OC)[C@]12C | 107% (inactive) |
| CC(C)Oc1ccc2c(=O)cc(-c3ccccc3)oc2c1 | 114% (inactive) |
| COc1ccc([C@@H]2CC(=O)c3c(O)cc(O)cc3O2)cc1O | 115% (inactive) |
| O=C(N[C@@H](CO)[C@H](O)c1ccc([N+](=O)[O-])cc1)C(Cl)Cl | 114% (inactive) |
| O=C(Oc1cccc2cccnc12)c1ccccc1 | 92.9% (inactive) |
| CCCc1cc(C(N)=S)ccn1 | 110% (inactive) |
| COc1cc(C)c(C(=O)Oc2cc(C)c(C(=O)O)c(O)c2C)c(OC)c1C | 91.1% (inactive) |
| CC12OC(=O)CC3C(C)(C)[C@H](O)C=C[C@]3(C)C1CC[C@]1(C)C2=CC(=O)O[C@H]1c1ccoc1 (some centres not stated) | 118% (inactive) |
| CCC(=O)O[C@H](CC(=O)O)C[N+](C)(C)C | 107% (inactive) |
| CCCCCC(C)N (configuration not stated) | 111% (inactive) |
| COC(=O)C[C@@H]1C2(C)C(=O)[C@@H](CC3C2CC[C@]2(C)C3CC(=O)O[C@H]2c2ccoc2)[C@H](OC(C)=O)C1(C)C (some centres not stated) | 109% (inactive) |

From PubChem BioAssay
